40 compounds from PubChem BioAssay (Tox21) can be followed below.

Results filed as inconclusive are left out. A call without a number means that no potency is given here. Activity calls are given as the source filed them. The call rests on the fitted dose curve; in most records, active means well fitted inhibition curve with a large enough effect in the repeat runs; inconclusive means weak or mixed curves; inactive means no such curve, though single readings can be large or run the other way.
Potency means the concentration at half of the fitted maximal effect.

The assay can be described thus: qHTS assay to identify small molecule antagonists of the thyroid receptor (TR) signaling pathway (AID 743065). Further: nearly all actives have a fitted effect of over 55% in size. Conditions: GH3.TRE-Luc, T3-stimulated luciferase inhibition, 23.5 h; series mostly up to 70.3 µM. From the text:
U.S. Tox21 Program National Center for Advancing Translational Sciences [NCATS] NIH Chemical Genomics Center [NCGC] U.S. Environmental Protection Agency [EPA] National Institutes of Environmental Health Sciences [NIEHS] National Toxicology Program [NTP] U.S. Food and Drug Administration [FDA] Tox21 Assay Overview: Thyroid receptor (TR), a nuclear hormone receptor, plays an important role in development, proliferation, differentiation, metabolism, brain function, and cardiovascular system. […] To profile the Tox21 10K compound library in TR signaling, a cell-based GH3-TRE-Luc assay (GH3.TRE-Luc cell line, developed by the laboratory of Dr. Albertinka J. Murk, Wageningen University) was used to measure the inhibition of TR. GH3 (rat pituitary tumor) cells stably expressing a TR activity sensor consisting of two TR response elements and a luciferase reporter gene.
Tox21 Assay Protocol Summary: GH3.TRE-Luc cells were dispensed at 1500 cells/4 uL/well into 1536-well white solid bottom plates using a Multidrop Combi dispenser (Thermo Fisher Scientific Inc., Waltham, MA). After the assay plates were incubated at 37 C for 4 hours, 23 nL of library compound or DMSO controls was transferred to the assay plates by a pintool station (Kalypsys, San Diego, CA), followed by addition of 1 ul of T3 (1 nM, final concentration in the wells) to stimulate TR transactivation. The assay plates were incubated at 37 C for 23.5 h, and then 1 uL of CellTiter-Fluor reagent (Promega, Madision, WI) of measuring cytotoxicity was added to each well using a Bioraptr Flying Reagent Dispenser (FRD) workstation (Beckman Coulter, Indianapolis, IN, USA). The plates were incubated at 37 C and 5% CO2 for additional 30 min, and fluorescence intensity was measured by a ViewLux plate reader (PerkinElmer, Shelton, CT). For measuring luciferase reporter gene activity, 4 uL of ONE-Glo Luciferase Assay reagent (Promega) was added to each well using a Bioraptr FRD (Beckman Coulter), followed by 30 min incubation at room temperature. The luminescence intensity of plates was recorded by a ViewLux plate reader (PerkinElmer, Shelton, CT).
(Quantitative high-throughput screening tests each substance at several concentrations.)
For `O=C(CCN1CCN2CCCC2C1)N1c2ccccc2Sc2ccc(Cl)cc21` (stereo not given), the Potency is 18.8 µM (active). Take `CC(C)CC=O`: the Potency entry is “inactive”. Turning to `C=Cc1c(C)c2cc3[nH]c(cc4nc(cc5nc(cc1[nH]2)C(C)=C5CCC(=O)O)C(CCC(=O)O)=C4C)c(C)c3C=C`, the Potency entry was “inactive”. As to `Oc1ccc(Sc2ccc(O)cc2)cc1`, the Potency is 51 µM (active).

Take `CC(=O)/C=C/C1C(C)=CCCC1(C)C` (stereo not given): the Potency entry is “inactive”. For `COC(Cc1ccccc1)OC` the value was “inactive”; for `S=C(S)NCCNC(=S)S`, “inactive”; for `COc1ccc(OC)c(OC)c1`, “inactive”. Consider `CCOC(=O)C1=NN(c2ccccc2)C(=O)C1`, for which the Potency entry was “inactive”.

For `SC1CCCC1`, the Potency result was “inactive”.

As for `N#Cc1cc2ccccc2c2ccccc12`, the Potency result is “inactive”.

`Cc1cccc(C(C)(C)C)c1O`: the Potency entry is “inactive”. `NC(N)=N/N=C/c1c(Cl)cccc1Cl`: the Potency is 23.7 µM (active). In the case of `CCCCOC(O)CC` (stereo not given), the Potency result is “inactive”.

Take `O=C(/C=C/c1ccc(O)c(O)c1)O[C@@H]1C[C@](O)(C(=O)O)C[C@@H](O)[C@H]1O`: the Potency result was “inactive”.

Consider `CC(C)(C)c1cc(CO)cc(C(C)(C)C)c1O`, for which the Potency was 62.3 µM (active).

As to `CCCCCCCCC(CO)CCCCCC` (stereo not given), the Potency result was “inactive”.

As to `Nc1ccc(C(=O)Nc2ccccc2N)cc1`, the Potency was 29.8 µM (active). The same measure for `O=C(Cl)c1c(Cl)cccc1Cl`: “inactive”; for `CCCc1ccccc1`: “inactive”; for `CCCC[C@H]1CN(CC2CCOCC2)C(=O)OC12CCN(C1(C)CCN(C(=O)c3c(C)ncnc3C)CC1)CC2`: “inactive”. On to `C=C(C)C(=O)OCCOc1ccccc1`, for which the Potency result was “inactive”.

For `N#CCCNCCC#N`, the Potency entry was “inactive”. As for `CN(c1nccc(=O)[nH]1)C1CCN(c2nc3ccccc3n2Cc2ccc(F)cc2)CC1`, the Potency entry is “inactive”.

On to `CCCCCCCCCCCCCCCCCBr`, for which the Potency result is “inactive”. Consider `CC(=O)Nc1ccc(/C=N/NC(N)=S)cc1`, for which the Potency entry was “inactive”. Take `CC(C)(C)c1ccc(S)cc1`: the Potency entry is “inactive”.

For the compound `C=C(C)C(=O)OC(C)C`, the Potency entry was “inactive”. For `CN(C)CCCOc1nn(Cc2ccccc2)c2ccccc12` the value was 9.02 µM (active); for `CNCC[C@@H](Oc1ccccc1C)c1ccccc1`, 23.7 µM (active); for `NCCCN(CCO)CCO`, “inactive”. On to `c1ccc(CNCc2ccccc2)cc1`, for which the Potency result was “inactive”. Take `O=C1CCCCCO1`: the Potency entry is “inactive”.

Turning to `CCCCOCCOCCOCCOCCO`, the Potency result is “inactive”.

As to `O=C(C(=O)c1ccc(Br)cc1)c1ccc(Br)cc1`, the Potency entry is “inactive”. In the case of `CC1=CC(=O)/C(=C(/C)O)C(=O)O1`, the Potency result was “inactive”.

With `Oc1ccc(O)c2c(O)cccc12`, the Potency entry was “inactive”. As to `CCCC(=O)OCC`, the Potency result was “inactive”. For the compound `ClC(Cl)(Cl)c1ccc(C(Cl)(Cl)Cl)cc1`, the Potency result is “inactive”. As to `CCCCCCCCN(C)C`, the Potency result was “inactive”.
